Measurements reported in the supplement of paper PMC11417369.
The full ranking holds about 25,000 sequences; the median of “ln(normalized median fluorescence intensity)” is about 9.7, and the highest 2% start at about 11. The sample as a whole holds a higher share of the highest values than the screen did.

Tested on: PfAP2-HC AP2 domain (GST-tagged)
Experiment: gcPBM binding intensity (ln(normalized median fluorescence intensity)); higher = stronger DNA binding
In short: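 Probes on an Agilent 4 × 180k array were primer-extended, double-stranded and 36 bp long, taken from intergenic genomic regions, with negative controls added. GST-tagged P. falciparum DNA-binding domains from E. coli, about 25 μg on average, were applied to the array for 1 h in 1× PBS containing 1% milk, 0.2 mg/ml BSA, 0.5% salmon testes DNA and 0.03% Triton X-100. Binding intensity, obtained after Alexa488 anti-GST antibody detection and a 488 nm scan, is the highest Masliner-normalised natural-log median intensity across replicate spots of either probe orientation.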

Point of comparison: “AATATTTATAAATTTACACACACACCCGTGAACATA [CACACA_site1910]”, “gcPBM binding intensity (ln)” value 10.2. Against it:
- CACCCACACCAACACACACACATATATAATATATAT [CACACA_site595] — higher, 10.6
- CACACCACCAACAAAAGTACATACATATATATATAT [XGTACX_site5781] — lower, 9.82
- TATAAACACCCATATAAACACACATATAAACCAACA [CACACA_site8790] — lower, 10
- CGCGCACCCAGACACACACACACACCCATATATATA [CACACA_site2203] — higher, 10.6
- CATACTCACCAACACACACACACACCCATATAGAAT [CACACA_site592] — higher, 11.1
- CACACCCACCAACACACACACACACCCACCCATATA [CACACA_site366] — higher, 11
- CACGCGCACCAACACACACACACACCCATATATATA [CACACA_site2204] — higher, 11.1
- CATATACACCAACACACACACACACCCACAAAAAAA [CACACA_site496] — higher, 11.3
- GACACCCATAAATATACACACGCACAACACAAAATA [CACACA_site8944] — lower, 9.98
- ACCATACATACATACACACACACACCCATATATATA [CACACA_site2917] — higher, 10.6
- TAACCATACATACATACACACACACCCACATATATA [CACACA_site8951] — higher, 10.3
- TATACATACCCACCCACACACAAAAAAAAAAAAAAA [CACACA_site4632] — the same, 10.2
- TAATTAAAATCATATACACACCCATATATATATATA [CACACA_site8524] — lower, 10
- AAATACCTTATATATACACACTATGTTTTTCTTTTT [CACACA_site4792] — lower, 9.97
- AATAAATAAAAATTATGTACATATATAAAAAATACA [XGTACX_site8581] — lower, 9.82
- TTGTTTCTTTTTTTTTGTACATATATATTGTATATT [XGTACX_site7602] — lower, 9.89
- AATAATAAATCAAACTGTACATATATTTTCAATCTA [XGTACX_site3344] — lower, 9.61
- TATAAAAAAATAATAAAATAATAAAATATATAAATA [TGCATGCA_negctrl_site394] — lower, 9.6
- AAAAAAAAAAAATGTGCACACGCGTACAGACAAAAA [CACACA_site2005] — higher, 10.3
- ATTAAATCTATATATACACACATGTTTGGTATATTC [CACACA_site2657] — lower, 9.87
- ATGCACTCATTGTGCACACGCATATTACGAAAAGAA [CACACA_site2638] — lower, 9.86
- TTTTTTTTTTGATGTTGTACATATATACTATATAAT [XGTACX_site1332] — lower, 9.65
- AAAACAAATGCTTAAAGTACTTATTATTTTTCTTTT [XGTACX_site6324] — lower, 9.57
- TAAATAAATTTATACACACACACACCCATATATATA [CACACA_site849] — higher, 10.9
- GATGAATAAATCAAAGCACACATACACCCACATATA [CACACA_site7986] — higher, 11.2
- ATTAATTATATATATACACACACATACACCCAAATA [CACACA_site9126] — higher, 10.3
- TAATTATATAAATACACACACATACACCCAAATAAA [CACACA_site5819] — higher, 11.1
- TGAATAAATCAAAGCACACATACACCCACATATATA [CACACA_site286] — the same, 10.2
- TATAAATAAATTTATACACACACACCCATATATATA [CACACA_site8183] — higher, 10.3
- AAATTATAATATAATACACACATAAAAAAAAAAAAA [CACACA_site7] — lower, 9.79
- CATATATATAAATACACACACACACCCCTTATAATT [CACACA_site4064] — higher, 10.6
- TACATATACATATACACACACACACCCAAATAAATA [CACACA_site1344] — higher, 10.5
- TCAAAGCACCCATACACACACATATATATATATATA [CACACA_site4317] — higher, 10.5
- AATAAATATATATACACACCCATATATATATATATA [CACACA_site2595] — lower, 9.63
- CATATAAATAAATACACACACACACGCCTTATAATT [CACACA_site7830] — higher, 11.6
